Assay results: ChEMBL document CHEMBL3988442, “University of Dundee, Small-Polar-MMV Screening Library” (2021)
For some assays here: Measured potencies and affinities stand elsewhere.

How the values were obtained:
Design in all cases: scale not given: direction of the effect not stated beside the values
[1] = molecular target: Protein translocase subunit SecA (Escherichia coli (strain K12)) (UniProt P10408); assay: Assay to Identify E. coli SecA ATPase Inhibitors; assay type: functional; conditions: 30 µM
Chain of Protein translocase subunit SecA (Escherichia coli (strain K12)) (P10408 whole entry): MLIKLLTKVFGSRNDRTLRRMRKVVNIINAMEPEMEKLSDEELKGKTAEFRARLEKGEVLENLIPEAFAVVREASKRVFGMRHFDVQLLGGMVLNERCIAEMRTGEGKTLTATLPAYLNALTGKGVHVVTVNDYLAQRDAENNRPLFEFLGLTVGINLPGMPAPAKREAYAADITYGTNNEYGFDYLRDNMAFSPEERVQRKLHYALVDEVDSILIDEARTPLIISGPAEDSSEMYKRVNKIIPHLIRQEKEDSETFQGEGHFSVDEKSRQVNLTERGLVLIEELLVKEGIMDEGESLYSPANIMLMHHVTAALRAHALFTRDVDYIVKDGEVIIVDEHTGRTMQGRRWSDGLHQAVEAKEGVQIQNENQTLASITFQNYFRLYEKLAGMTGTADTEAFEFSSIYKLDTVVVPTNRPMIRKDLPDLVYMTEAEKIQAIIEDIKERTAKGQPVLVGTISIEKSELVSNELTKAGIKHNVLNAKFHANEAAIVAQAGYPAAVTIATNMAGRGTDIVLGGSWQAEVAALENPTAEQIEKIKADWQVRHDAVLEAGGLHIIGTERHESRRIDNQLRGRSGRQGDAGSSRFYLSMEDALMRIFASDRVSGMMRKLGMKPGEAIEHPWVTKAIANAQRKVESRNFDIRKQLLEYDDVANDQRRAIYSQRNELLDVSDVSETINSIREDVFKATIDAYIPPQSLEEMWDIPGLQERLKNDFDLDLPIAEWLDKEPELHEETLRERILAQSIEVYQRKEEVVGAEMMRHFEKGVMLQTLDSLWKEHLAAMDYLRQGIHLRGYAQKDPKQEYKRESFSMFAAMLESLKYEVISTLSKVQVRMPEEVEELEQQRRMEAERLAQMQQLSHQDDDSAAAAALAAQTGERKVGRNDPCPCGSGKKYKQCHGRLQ

[2] = molecular target: T1, Ubiquitin-activating enzyme e1, putative (Leishmania donovani (strain BPK282A1)) (UniProt E9BSI1); assay: Leishmania donovani Ubiquitin Activating Enzyme (LdE1); assay type: functional; conditions: 30 µM
T1 sequence (whole entry): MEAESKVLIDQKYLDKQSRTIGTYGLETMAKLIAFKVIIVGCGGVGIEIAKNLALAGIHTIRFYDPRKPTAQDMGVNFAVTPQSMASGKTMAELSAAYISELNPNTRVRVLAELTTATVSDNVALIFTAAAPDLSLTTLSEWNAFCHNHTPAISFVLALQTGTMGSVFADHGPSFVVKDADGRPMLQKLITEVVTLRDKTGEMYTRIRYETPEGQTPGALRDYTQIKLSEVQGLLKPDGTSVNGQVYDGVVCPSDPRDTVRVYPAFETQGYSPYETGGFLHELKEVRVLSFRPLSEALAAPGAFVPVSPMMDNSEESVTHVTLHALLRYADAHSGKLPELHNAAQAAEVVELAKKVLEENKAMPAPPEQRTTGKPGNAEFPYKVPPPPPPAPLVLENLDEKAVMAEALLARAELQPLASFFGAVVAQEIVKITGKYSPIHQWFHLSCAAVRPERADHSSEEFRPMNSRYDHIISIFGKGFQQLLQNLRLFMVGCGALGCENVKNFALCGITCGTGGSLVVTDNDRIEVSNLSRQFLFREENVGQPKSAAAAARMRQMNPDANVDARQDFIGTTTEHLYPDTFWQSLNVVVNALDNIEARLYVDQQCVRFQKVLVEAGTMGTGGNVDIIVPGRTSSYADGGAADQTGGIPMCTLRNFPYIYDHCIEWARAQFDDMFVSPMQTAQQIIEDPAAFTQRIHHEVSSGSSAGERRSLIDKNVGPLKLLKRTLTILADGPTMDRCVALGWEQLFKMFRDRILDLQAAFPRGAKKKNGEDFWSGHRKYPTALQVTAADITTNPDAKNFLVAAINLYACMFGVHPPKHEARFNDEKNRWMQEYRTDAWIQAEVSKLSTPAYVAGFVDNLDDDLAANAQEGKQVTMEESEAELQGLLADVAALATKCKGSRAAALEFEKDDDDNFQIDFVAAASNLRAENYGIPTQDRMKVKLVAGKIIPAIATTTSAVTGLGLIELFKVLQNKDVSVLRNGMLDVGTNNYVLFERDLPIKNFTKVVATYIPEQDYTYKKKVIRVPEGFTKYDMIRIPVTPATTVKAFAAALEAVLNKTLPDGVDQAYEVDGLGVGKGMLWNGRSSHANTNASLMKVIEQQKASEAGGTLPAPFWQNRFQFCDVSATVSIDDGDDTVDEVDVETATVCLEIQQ

[3] = molecular target: AMP-activated protein kinase, AMPK (Homo sapiens) (UniProt P54646+O43741+P54619+Q9UGJ0+Q9Y478+Q13131+Q9UGI9); assay: AMP-dependent Kinase enzyme assay. An in vitro enzyme assay that detects ADP turnover that is directly proportional to AMPK activity. This uses naive AMPK that is activated during the assay with MK-8722; assay type: functional; conditions: 30 µM
[4] = molecular target: Sialic acid-binding Ig-like lectin 9 (Homo sapiens) (UniProt Q9Y336); assay: Hs-Siglec9 ALPHAscreen SOP 20170721; conditions: 10 µM
Chain of Sialic acid-binding Ig-like lectin 9 (Homo sapiens) (Q9Y336 whole entry): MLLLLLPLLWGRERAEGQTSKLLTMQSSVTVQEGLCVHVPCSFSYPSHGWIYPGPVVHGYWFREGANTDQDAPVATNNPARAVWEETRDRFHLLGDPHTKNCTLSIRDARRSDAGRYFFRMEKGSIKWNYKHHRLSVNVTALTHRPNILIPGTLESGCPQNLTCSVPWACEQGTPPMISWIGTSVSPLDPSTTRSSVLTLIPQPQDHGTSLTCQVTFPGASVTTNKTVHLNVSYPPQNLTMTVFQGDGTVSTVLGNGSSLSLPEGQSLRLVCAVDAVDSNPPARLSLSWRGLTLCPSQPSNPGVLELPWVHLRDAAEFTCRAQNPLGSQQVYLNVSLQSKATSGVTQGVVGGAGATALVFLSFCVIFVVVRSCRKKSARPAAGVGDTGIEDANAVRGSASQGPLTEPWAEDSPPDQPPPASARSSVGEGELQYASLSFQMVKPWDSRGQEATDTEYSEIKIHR

[5] = test system: Trypanosoma cruzi; assay: Trypanosoma cruzi phosphomannomutase and mannose-1-phosphate guanylyltransferase assay; assay type: functional; conditions: 10 µM
[6] = molecular target: T2, Arginase-2, mitochondrial (Homo sapiens) (UniProt P78540); assay: in vitro enzyme assay to detect the production of urea directly proportional to the activity of Arginase II; assay type: functional; conditions: 33.3 µM; note: in the data most compounds retested in dose-response had high values
T2 sequence (whole entry): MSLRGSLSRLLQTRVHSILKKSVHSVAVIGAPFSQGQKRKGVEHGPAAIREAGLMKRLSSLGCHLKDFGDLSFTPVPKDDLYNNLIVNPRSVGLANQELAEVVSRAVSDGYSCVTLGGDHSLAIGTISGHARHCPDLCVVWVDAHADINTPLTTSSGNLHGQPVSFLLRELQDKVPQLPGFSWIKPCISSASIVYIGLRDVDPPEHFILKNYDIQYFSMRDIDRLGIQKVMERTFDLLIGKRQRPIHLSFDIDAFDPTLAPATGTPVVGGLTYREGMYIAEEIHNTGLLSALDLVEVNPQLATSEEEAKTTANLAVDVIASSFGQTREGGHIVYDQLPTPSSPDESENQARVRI

[7] = molecular target: T3, Proteasome subunit beta (Trypanosoma cruzi) (UniProt O96673); assay: Trypanosoma cruzi proteasome chymotrypsin-like activity (TcProtChymo) assay.; note: in the data most compounds retested in dose-response had high values; assay type: functional; conditions: 9.37 µM
T3 sequence (whole entry): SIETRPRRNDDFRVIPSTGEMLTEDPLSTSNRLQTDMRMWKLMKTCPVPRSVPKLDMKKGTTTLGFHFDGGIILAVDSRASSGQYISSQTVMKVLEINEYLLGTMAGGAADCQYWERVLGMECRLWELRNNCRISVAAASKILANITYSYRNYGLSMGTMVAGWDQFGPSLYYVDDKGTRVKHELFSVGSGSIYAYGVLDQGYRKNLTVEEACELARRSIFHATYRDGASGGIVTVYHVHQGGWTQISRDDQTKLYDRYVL

[8] = species: Homo sapiens; assay: To identify inhibition of the IFN signalling (Jak-Stat) pathway via expression of an eGFP reporter gene under the control of an IFN-stimulated response element (ISRE) containing MxA promoter.; assay type: functional; conditions: 30 µM
[9] = molecular target: T4, Tyrosyl-tRNA synthetase, putative (Trypanosoma cruzi (strain CL Brener)) (UniProt Q4DSP6); assay: Trypanosoma cruzi tyrosyl tRNA synthetase (TcYRS) _High Tyrosine SOP; assay type: functional; conditions: 30 µM; note: in the data most compounds retested in dose-response had high values
T4 sequence (whole entry): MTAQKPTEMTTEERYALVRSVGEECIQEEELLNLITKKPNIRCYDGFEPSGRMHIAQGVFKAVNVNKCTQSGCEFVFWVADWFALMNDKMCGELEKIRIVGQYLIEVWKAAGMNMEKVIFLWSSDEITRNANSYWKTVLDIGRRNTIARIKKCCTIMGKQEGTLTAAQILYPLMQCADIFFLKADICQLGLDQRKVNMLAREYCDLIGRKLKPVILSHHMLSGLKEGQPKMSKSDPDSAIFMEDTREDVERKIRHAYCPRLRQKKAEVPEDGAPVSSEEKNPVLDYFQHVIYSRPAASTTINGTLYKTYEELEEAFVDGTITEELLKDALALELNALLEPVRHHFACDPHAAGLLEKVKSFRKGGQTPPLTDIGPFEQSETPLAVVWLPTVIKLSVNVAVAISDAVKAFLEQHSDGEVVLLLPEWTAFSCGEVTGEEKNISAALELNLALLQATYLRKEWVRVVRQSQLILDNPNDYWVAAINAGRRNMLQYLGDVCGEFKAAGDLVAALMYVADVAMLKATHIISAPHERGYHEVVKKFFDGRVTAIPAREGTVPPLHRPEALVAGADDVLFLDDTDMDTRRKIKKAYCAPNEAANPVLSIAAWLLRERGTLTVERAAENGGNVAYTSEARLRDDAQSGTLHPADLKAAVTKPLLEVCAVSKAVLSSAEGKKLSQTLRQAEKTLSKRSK

[10] = molecular target: T4, Tyrosyl-tRNA synthetase, putative (Trypanosoma cruzi (strain CL Brener)); assay: Trypanosoma cruzi tyrosyl tRNA synthetase (TcYRS) SOP; assay type: functional; conditions: 30 µM
[11] = molecular target: Chromo domain-containing protein 1 (Saccharomyces cerevisiae (strain ATCC 204508 / S288c) (Baker's yeast)) (UniProt P32657); assay: ScCHD-1 Enzyme Inhibition Assay; assay type: functional; conditions: 30 µM; note: in the data most compounds retested in dose-response had high values
Chain of Chromo domain-containing protein 1 (Saccharomyces cerevisiae (strain ATCC 204508 / S288c) (Baker's yeast)) (P32657 whole entry, the tested form may be a part): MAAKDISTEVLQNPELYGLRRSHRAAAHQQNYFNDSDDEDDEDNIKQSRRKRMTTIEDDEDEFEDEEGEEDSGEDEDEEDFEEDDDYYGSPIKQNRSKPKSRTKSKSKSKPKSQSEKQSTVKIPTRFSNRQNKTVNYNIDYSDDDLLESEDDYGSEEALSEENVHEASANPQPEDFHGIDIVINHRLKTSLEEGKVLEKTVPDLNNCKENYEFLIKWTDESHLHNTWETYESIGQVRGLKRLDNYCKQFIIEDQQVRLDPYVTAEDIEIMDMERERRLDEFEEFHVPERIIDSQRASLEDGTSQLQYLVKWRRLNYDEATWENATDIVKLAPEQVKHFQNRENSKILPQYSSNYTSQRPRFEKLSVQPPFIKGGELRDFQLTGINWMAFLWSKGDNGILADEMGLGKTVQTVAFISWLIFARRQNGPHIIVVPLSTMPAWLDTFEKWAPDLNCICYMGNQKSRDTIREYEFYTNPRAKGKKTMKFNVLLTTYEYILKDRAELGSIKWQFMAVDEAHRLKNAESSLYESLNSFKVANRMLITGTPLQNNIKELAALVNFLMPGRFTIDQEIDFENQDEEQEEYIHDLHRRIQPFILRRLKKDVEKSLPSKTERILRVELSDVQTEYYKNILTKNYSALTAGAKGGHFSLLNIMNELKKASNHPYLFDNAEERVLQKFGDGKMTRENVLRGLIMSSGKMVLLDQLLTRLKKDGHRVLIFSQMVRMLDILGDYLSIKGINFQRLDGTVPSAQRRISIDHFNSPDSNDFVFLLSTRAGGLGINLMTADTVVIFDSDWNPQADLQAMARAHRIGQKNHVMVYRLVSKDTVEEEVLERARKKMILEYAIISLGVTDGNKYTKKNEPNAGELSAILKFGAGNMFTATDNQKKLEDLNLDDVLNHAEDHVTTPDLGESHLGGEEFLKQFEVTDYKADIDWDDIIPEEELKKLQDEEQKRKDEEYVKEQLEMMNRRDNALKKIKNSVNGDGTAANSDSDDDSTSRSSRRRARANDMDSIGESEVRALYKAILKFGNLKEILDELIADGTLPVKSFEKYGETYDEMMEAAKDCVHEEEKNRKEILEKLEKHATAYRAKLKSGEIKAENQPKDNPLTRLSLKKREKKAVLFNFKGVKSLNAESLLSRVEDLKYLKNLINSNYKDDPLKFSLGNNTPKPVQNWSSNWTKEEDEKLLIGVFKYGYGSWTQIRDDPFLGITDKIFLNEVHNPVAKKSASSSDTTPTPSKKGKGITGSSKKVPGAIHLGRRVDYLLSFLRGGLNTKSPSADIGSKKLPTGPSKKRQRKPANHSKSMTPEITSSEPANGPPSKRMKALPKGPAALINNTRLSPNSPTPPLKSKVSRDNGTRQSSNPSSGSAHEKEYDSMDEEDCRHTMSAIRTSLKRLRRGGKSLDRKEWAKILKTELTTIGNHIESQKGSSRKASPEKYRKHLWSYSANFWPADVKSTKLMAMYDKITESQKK

SMILES | Percent Effect [1] [%] | Percent Effect [2] [%] | Percent Effect [3] [%] | Percent Effect [4] [%] | Percent Effect [5] [%] | Percent Effect [6] [%] | Percent Effect [7] [%] | Percent Effect [8] [%] | Percent Effect [9] [%] | Percent Effect [10] [%] | Percent Effect [11] [%]
CS(=O)(=O)NCCCN1CCCC1Cc1ccccc1 (stereo unspecified) | -4.3 | 0 | -5.49 | 11.9 | 3.49 | -3.42 | 9.09 | 13 | 5.42 | 16.5 | -3.37
CCc1nc(C)c([C@H]2CN(C)C[C@@H]2C(=O)Nc2ccc(OC)cc2)[nH]1 | -5.53 | 5.41 | -1.46 | 2.65 | 1.16 | -2.86 | 8.28 | 1.5 | 8.99 | 12.2 | -4.67
CC(O)CN1CCN(Cc2csc(-c3ncccn3)n2)CC1 (stereo unspecified) | 1.21 | 7.89 | -3.51 | -8.16 | -3.02 | 3.55 | 24.6 | 16.8 | 5.32 | 15.6 | -4.73
Cc1nc(N2CCOCC2)nc2c1CN(C(=O)Cc1ccccn1)CC2 | 1.23 | 0 | 3.27 | 5.25 | 0.688 | 4.14 | 2.66 | -4.9 | 3.23 | -1.24 | 0.916
COCCn1nc(C(=O)N(C)Cc2cnn(C)c2)ccc1=O | -6.3 | 15.8 | -7.26 | -8.02 | 4.38 | -8.28 | 14.7 | 9.08 | 5.32 | -2.6 | -9.82
O=C(c1n[nH]c(=O)c2ccccc12)N1CCCCC1c1ccn[nH]1 (stereo unspecified) | -1.96 | 1.35 | 14.9 | -7.74 | -5.53 | -8.12 | 1.72 | 0.863 | 4.3 | 6.49 | -5.69
CCN(C(=O)CCCOc1ccccc1F)c1ccncc1 | -5.32 | 18.4 | -2.56 | 5.73 | 5.36 | -20.1 | 10.1 | 11.9 | 5.32 | 7.79 | -5.44
COCC(=O)N1CC[C@H]2C[C@H](C)O[C@@H]2C1 | -3.06 | 13.3 | 4.66 | -5.49 | 4.53 | -2.56 | 17.4 | -11.4 | 7.45 | 14.1 | -3.21
Cc1ccc(C(O)CNCc2c(C(C)C)nn(C)c2N(C)C)cc1 (stereo unspecified) | -7.17 | 13 | -5.78 | 6.38 | 7.87 | -3.56 | 10.1 | -0.105 | 10.7 | 19.5 | -7.91
CCOc1ccc(CNCCCn2ccnc2)cc1Br | -0.283 | 12 | -3.14 | 3.52 | -3.34 | -6.51 | 12.8 | 9.57 | 6.35 | 10.3 | -10.4
O=S1(=O)COCCN1Cc1cccc(Cl)c1 | -1.74 | 5.41 | -2.78 | 6.98 | 7.92 | -1.91 | 13.4 | 17.7 | 8.99 | 12.2 | -2.28
COc1ccc(Br)c(C(=O)NCC2CCN(S(=O)(=O)C3CC3)CC2)c1 | -4.34 | 19.2 | -7.39 | 14 | 6.07 | -3.18 | 19.5 | 20.3 | 4.3 | 17.5 | -9.38
O=C(c1ccc2c(c1)CCC2)N1C[C@@H](CN2CCOCC2)[C@@H](CO)C1 | -4.64 | 2.67 | 1.02 | 21.3 | -6.52 | 0 | 1.22 | 0.733 | 3.83 | 3.7 | -3.15
COc1cccc(OCC2CCCN(C(=O)c3cnc(C)nc3O)C2)c1 (stereo unspecified) | 0.517 | 8.11 | -1.51 | 13.5 | 5.02 | 11.9 | 7.24 | -19 | 7.94 | 17.1 | -2.95
Cc1nc(CN2CCCN(C(=O)C3(C#N)CCCCC3)CC2)cs1 | -5.19 | 5.06 | -4.31 | 9.63 | -1.79 | 0 | 7.12 | 13.8 | 6.4 | 13.9 | -3.28
COc1ccc(CC(=O)N2CCCC2Cn2cccn2)cc1F (stereo unspecified) | -2.59 | 2.63 | -8.2 | 6.06 | -2.52 | 1.44 | 2.12 | -12.5 | -0.493 | 1.24 | -2.17
